Test results as given in PubChem BioAssay (Tox21).
Results filed as inconclusive are left out. Calls of active or inactive are those of the source. Unless noted, calls follow the shape of the dose curve; as a rule, active = well fitted curve in the direction sought with a large enough effect in the repeat runs; inconclusive = weak or mixed curves; inactive = no such curve, though single readings can be large; an effect the other way counts as inactive or inconclusive.

What was measured:
[1] = qHTS assay for small molecule agonists of the p53 signaling pathway (AID 651631; calls by dose curve; also: nearly all actives have a fitted effect of over 15% in size)
How it was run: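 Readout was fluorescence from the LiveBLAzer FRET substrate, applied for 2 h at room temperature after 16 h compound exposure at 37 °C. Cells were the p53RE-bla HCT-116 line, with beta-lactamase driven by p53 response elements.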

[2] = qHTS assay for small molecules that induce genotoxicity in human embryonic kidney cells expressing luciferase-tagged ATAD5 (AID 651632); also: nearly all actives have a fitted effect of over 15% in size
How it was run: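 Cells were seeded at 2,000 per well, dosed with compound, and incubated 16 hr at 37C in 5% CO2. Luciferase activity was then quantified after a 30 min room-temperature incubation with Amplite.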

[3] = qHTS assay for small molecule agonists of the p53 signaling pathway - cell viability (AID 651633; calls by dose curve; also: series mostly up to about 83 µM; nearly all actives have a fitted effect of over 30% in size)
How it was run: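 Viability counter-read: CellTiter-Glo luminescence (30 min, room temperature) in the same p53RE-bla plates. These plates had been exposed to compounds for 16 h at 37 C.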

[4] = qHTS assay for small molecules that induce genotoxicity in human embryonic kidney cells expressing luciferase-tagged ATAD5 - cell viability (AID 651634; calls by dose curve; also: nearly all actives have a fitted effect of over 25% in size)
How it was run: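 Cells (HEK293T, luciferase-tagged ATAD5) are seeded at 2,000 per well, dosed with compound or DMSO vehicle, and incubated 15.5 hr at 37C and 5% CO2. CellTiter-Fluor is added for 30 min before fluorescence is measured.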

[5] = qHTS assay for small molecule disruptors of the mitochondrial membrane potential - cell viability (AID 720634; calls by dose curve;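 also: human HepG2 liver cancer cells; series mostly up to about 83 µM; nearly all actives have a fitted effect of over 20% in size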)
How it was run: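 Cytotoxicity was measured by ATP quantitation in HepG2 wells that had first been treated with compound for 1 hr and stained with m-MPI dye; CellTiter-Glo incubation was 30 min at room temperature.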

[6] = qHTS assay to test for compound auto fluorescence at 590 nm (red) in HepG2 cells (AID 720674)
How it was run: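 We screened compounds on adherent HepG2 cells, incubating them for an hour at 37 C in 5% CO2 before reading emission at 590 nm under 540 nm excitation; values reflect equivalence to Rose Bengal sodium fluorescence.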

[7] = qHTS assay to test for compound auto fluorescence at 535 nm (green) in HepG2 cells (AID 720675)
[8] = qHTS assay to test for compound auto fluorescence at 460 nm (blue) in HEK293 cells (AID 720678)
How it was run: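 After cell attachment (4-5 hr, 37C), compounds were pinned onto HEK293 monolayers in 10% dialyzed FBS medium. The blue channel (405/460 nm) was read following overnight culture. Equivalency was calculated against triamterene.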

[9] = qHTS assay to test for compound auto fluorescence at 590 nm (red) in HEK293 cells (AID 720679)
How it was run: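 Plates of HEK293 cells (10% dialyzed FBS) are treated with 23 nL compound or DMSO vehicle after a 4-5 hr attachment period, incubated overnight at 37C, and read for red fluorescence at 540/590nm.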

[10] = qHTS assay to test for compound auto fluorescence at 535 nm (green) in HEK293 cells (AID 720680)
[11] = qHTS assay to test for compound auto fluorescence at 460 nm (blue) in HEK293 cell free culture (AID 720681)
How it was run: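 Blue fluorescence (Ex 405/Em 460 nm, triamterene-equivalent) was read immediately after pin transfer of compound or DMSO into medium (DMEM, 10% FBS) without cells.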

[12] = qHTS assay to test for compound auto fluorescence at 535 nm (green) in HEK293 cell free culture (AID 720682)
How it was run: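 Compounds were pin-transferred into cell-free DMEM with 10% FBS, and green fluorescence was read at excitation 485 nm and emission 535 nm. Intensities were expressed as fluorescein-equivalent values.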

[13] = qHTS assay to test for compound auto fluorescence at 590 nm (red) in HEK293 cell free culture (AID 720683)
How it was run: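 Red-channel autofluorescence of compounds in culture medium (DMEM, 10% FBS), no cells, measured at 540/590 nm. Rose Bengal sodium is the reference fluorophore for equivalence.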

[14] = qHTS assay to test for compound auto fluorescence at 590 nm (red) in HepG2 cell free culture (AID 720684)
How it was run: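 No cells present: MEM + 10% FBS only. Compound pinned in, red label read (540/590 nm). Activity = fluorescence equivalent to Rose Bengal sodium.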

[15] = qHTS assay to test for compound auto fluorescence at 460 nm (blue) in HepG2 cell free culture (AID 720685)
How it was run: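 Cell-free plates of MEM plus 10% FBS received 23 nL compound or DMSO vehicle; blue-channel (405/460 nm) intensity scored against triamterene as reference fluorophore.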

[16] = qHTS assay to test for compound auto fluorescence at 535 nm (green) in HepG2 cell free culture (AID 720686)
[17] = qHTS assay to test for compound auto fluorescence at 460 nm (blue) in HepG2 cells (AID 720687)
How it was run: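 Blue-channel autofluorescence (Ex/Em 405/460 nm, triamterene-equivalent) was measured after 1 hr compound exposure at 37 C, 5% CO2. Cells were HepG2, plated overnight at 37 C in MEM plus 10% FBS.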

[18] = target: Glucocorticoid receptor (Homo sapiens) (UniProt P04150); experiment: qHTS assay to identify small molecule agonists of the glucocorticoid receptor (GR) signaling pathway (AID 720691; active = well fitted activation curve with a large enough effect in the signal ratio in the repeat runs, not every such curve was filed as active; the % refers to the signal ratio)
How it was run: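 Steps: seed GR-bla HeLa cells, incubate 4 h at 37 C/5% CO2; pin-transfer DMSO-dissolved compounds; incubate 18 h at 37 C; add LiveBLAzer B/G FRET substrate; after 2 h at room temperature, measure fluorescence.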

[19] = target: Glucocorticoid receptor (Homo sapiens) (UniProt P04150); experiment: qHTS assay to identify small molecule antagonists of the glucocorticoid receptor (GR) signaling pathway (AID 720692; active = well fitted inhibition curve with a large enough effect in the signal ratio in the repeat runs, not every such curve was filed as active; the % refers to the signal ratio)
How it was run: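 Antagonism was scored as loss of dexamethasone-driven (5 nM final) reporter signal in HeLa cells bearing a glucocorticoid response element–beta-lactamase construct, after 18 h compound exposure at 37 C and 2 h FRET substrate loading.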

[20] = qHTS assay for small molecule disruptors of the mitochondrial membrane potential (AID 720635)
How it was run: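 Mitochondrial membrane potential tracked with Mito-MPS dye, red aggregates (ex 540/em 590 nm) against green monomers (ex 490/em 535 nm). Compound treatment 1 hr at 37C, dye 30 min in HepG2.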
% is scaled to controls: 0 for no effect and ±100 for the full control effect.

Glucocorticoid receptor (Homo sapiens), sequence (P04150 whole entry, looked up): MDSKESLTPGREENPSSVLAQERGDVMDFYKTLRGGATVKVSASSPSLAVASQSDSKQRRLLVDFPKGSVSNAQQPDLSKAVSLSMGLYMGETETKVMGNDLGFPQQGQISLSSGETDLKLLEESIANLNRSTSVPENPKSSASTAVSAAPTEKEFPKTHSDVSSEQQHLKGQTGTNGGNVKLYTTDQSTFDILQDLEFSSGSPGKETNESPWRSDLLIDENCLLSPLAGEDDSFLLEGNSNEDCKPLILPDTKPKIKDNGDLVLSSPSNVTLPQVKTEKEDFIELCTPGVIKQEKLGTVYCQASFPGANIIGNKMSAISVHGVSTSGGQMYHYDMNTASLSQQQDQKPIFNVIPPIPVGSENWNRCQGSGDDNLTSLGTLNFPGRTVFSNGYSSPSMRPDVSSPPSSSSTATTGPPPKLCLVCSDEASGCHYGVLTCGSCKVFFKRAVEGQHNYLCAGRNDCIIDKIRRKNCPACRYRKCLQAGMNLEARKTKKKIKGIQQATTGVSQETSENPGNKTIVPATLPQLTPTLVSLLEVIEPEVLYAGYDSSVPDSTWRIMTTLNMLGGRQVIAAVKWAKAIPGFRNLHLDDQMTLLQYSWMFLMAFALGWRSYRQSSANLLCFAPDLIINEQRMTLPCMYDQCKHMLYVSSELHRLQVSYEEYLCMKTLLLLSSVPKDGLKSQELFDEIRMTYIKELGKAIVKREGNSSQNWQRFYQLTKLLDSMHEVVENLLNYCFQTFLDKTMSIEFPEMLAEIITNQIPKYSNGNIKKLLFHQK

CCC(=O)CC
inactive: outcome [1] | outcome [2] | outcome [3] | Potency [4] | outcome [5] | outcome [6] | outcome [7] | outcome [8] | outcome [9] | outcome [10] | outcome [11] | outcome [12] | outcome [13] | outcome [14] | outcome [15] | outcome [16] | outcome [17]

OCC1(CO)COCOC1
inactive: outcome [1] | outcome [2] | outcome [3] | Potency [4] | outcome [5] | outcome [6] | outcome [7] | outcome [8] | outcome [9] | outcome [10] | outcome [11] | outcome [12] | outcome [14] | outcome [15] | outcome [17] | Potency [18]

CCC[C@@H]1C[C@@H](C(=O)N[C@@H]([C@H]2O[C@H](SC)[C@H](O)[C@@H](O)[C@H]2O)[C@@H](C)O)N(C)C1
inactive: outcome [1] | outcome [2] | outcome [3] | Potency [4] | outcome [5] | outcome [7] | outcome [8] | outcome [9] | outcome [10] | outcome [11] | outcome [13] | outcome [14] | outcome [15] | outcome [16] | outcome [17] | outcome [19]

CCCCCc1cccc(=O)o1
inactive: outcome [1] | outcome [2] | outcome [3] | Potency [4] | outcome [5] | Potency [20] | outcome [6] | outcome [8] | outcome [9] | outcome [10] | outcome [11] | outcome [14] | outcome [15] | outcome [16] | outcome [17]

CC(=O)CC(=O)Nc1ccc(C)cc1C
inactive: outcome [1] | outcome [2] | outcome [3] | Potency [4] | outcome [5] | outcome [7] | outcome [8] | outcome [9] | outcome [10] | outcome [11] | outcome [12] | outcome [13] | outcome [14] | outcome [16] | outcome [17] | Potency [18] | outcome [19]

CC1(C)Cc2cccc(N)c2O1
inactive: outcome [1] | outcome [2] | outcome [3] | Potency [4] | outcome [5] | Potency [20] | outcome [6] | outcome [8] | outcome [9] | outcome [10] | outcome [12] | outcome [13] | outcome [14] | outcome [15] | outcome [16] | outcome [17]

CN(C)CCCCl
inactive: outcome [1] | outcome [2] | outcome [3] | Potency [4] | outcome [5] | Potency [20] | outcome [7] | outcome [8] | outcome [9] | outcome [10] | outcome [11] | outcome [12] | outcome [13] | outcome [14] | outcome [15] | outcome [16] | outcome [17] | outcome [19]

C[Si]1(C)O[Si](C)(C)O[Si](C)(C)O[Si](C)(C)O[Si](C)(C)O1
inactive: outcome [1] | outcome [2] | outcome [3] | Potency [4] | Potency [20] | outcome [6] | outcome [7] | outcome [8] | outcome [9] | outcome [10] | outcome [11] | outcome [12] | outcome [13] | outcome [14] | outcome [15] | outcome [16] | outcome [17]

CC(=O)OC1CCCCC1C(C)(C)C (centres undefined)
inactive: outcome [1] | outcome [2] | outcome [3] | Potency [4] | outcome [5] | Potency [20] | outcome [7] | outcome [8] | outcome [9] | outcome [10] | outcome [11] | outcome [12] | outcome [13] | outcome [14] | outcome [15] | outcome [16] | outcome [17]

C=C(C)c1cccc(C(C)(C)N=C=O)c1
inactive: outcome [1] | outcome [2] | outcome [3] | Potency [4] | outcome [5] | outcome [7] | outcome [8] | outcome [9] | outcome [10] | outcome [11] | outcome [13] | outcome [14] | outcome [15] | outcome [16] | outcome [17] | Potency [18]

CCCCCCCCCCCCCCC(=O)NC(CO)CCCCCCCCCCCCCC (centres undefined)
inactive: outcome [1] | outcome [2] | outcome [3] | Potency [4] | outcome [5] | outcome [6] | outcome [7] | outcome [8] | outcome [9] | outcome [10] | outcome [11] | outcome [13] | outcome [14] | outcome [15] | outcome [16] | outcome [17] | Potency [18]

O=C(O)CSCC(=O)NC1CCSC1=O (centres undefined)
inactive: outcome [1] | outcome [2] | outcome [3] | Potency [4] | outcome [5] | Potency [20] | outcome [7] | outcome [8] | outcome [9] | outcome [10] | outcome [11] | outcome [12] | outcome [13] | outcome [14] | outcome [15] | outcome [17]

CCCCOC(=O)[C@H](C)O
inactive: outcome [1] | outcome [2] | outcome [3] | Potency [4] | outcome [5] | outcome [8] | outcome [9] | outcome [10] | outcome [11] | outcome [12] | outcome [13] | outcome [14] | outcome [16] | outcome [17] | Potency [18]

O=C1c2ccccc2C(=O)c2cc(Cl)ccc21
inactive: activation [1] -4.52% [at 8.3 µM] | activation [2] 2.88% [at 8.08 µM] | activity change, negative = cytotoxicity [3] -10.5% [at 8.08 µM] | activity, negative = cytotoxicity [4] 10.7% [at 8.08 µM] | activity change, negative = cytotoxicity [5] 3.06% [at 8.08 µM] | fluorescence, relative to Rose Bengal [6] -0.0283% [at 3.72 µM] | fluorescence, % of fluorescein control [7] -0.0348% [at 3.72 µM] | fluorescence, % of triamterene [8] -0.0543% [at 3.72 µM] | fluorescence, % of fluorescent control [9] -0.785% [at 3.72 µM] | fluorescence, % of fluorescein [10] 0.0004% [at 3.72 µM] | fluorescence, % of fluorescent control [11] -0.0102% [at 3.72 µM] | activity change [12] -0.0107% [at 3.72 µM] | fluorescence, % of fluorescent control [13] -0.094% [at 3.72 µM] | fluorescence, % of Rose Bengal [14] -0.0228% [at 3.72 µM] | fluorescence, % of fluorescent control [15] -0.0625% [at 3.72 µM] | fluorescence, % of fluorescent control [17] -0.0186% [at 3.72 µM] | activity change, negative = inhibition [19] -15.1% [at 7.04 µM]

c1ccc2c(CC3=NCCN3)cccc2c1
inactive: outcome [1] | outcome [2] | outcome [3] | Potency [4] | outcome [5] | Potency [20] | outcome [7] | outcome [8] | outcome [9] | outcome [10] | outcome [11] | outcome [12] | outcome [13] | outcome [14] | outcome [15] | outcome [16] | outcome [17]

CCOC(CN1CCN(CC(C)C(=O)c2ccccc2)CC1)c1ccccc1 (centres undefined)
inactive: outcome [1] | outcome [2] | outcome [3] | Potency [4] | outcome [5] | Potency [20] | outcome [6] | outcome [8] | outcome [9] | outcome [10] | outcome [11] | outcome [13] | outcome [14] | outcome [15] | outcome [16] | outcome [17] | Potency [18]
